Sampled rows, rich in hits. Any-hit rate of the full collection: about 19%.
HT1080 IDH1KD tx – toxicity to HT-1080 IDH1 knockdown cells (counter line). AID 686971. actives 2% (n = 360,000). Potency, µM (series often up to 46.1 µM), for inactives: at the top dose activity, negative = toxicity, most hits filed as cytotoxic. HT-1080 IDH1 knockdown viability, ATP luminescence, 48 h;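 further: 0% = DMSO wells and -100% = cell-free medium wells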
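CellTiter-Glo luminescence after 48 h compound exposure at 37 degrees C of IDH1-knockdown HT-1080 cells in 5% FBS RPMI. %Activity scaled between DMSO wells and cell-free media wells, with curves fitted and assigned curve classes.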
TDP1 cell CPT – growth inhibition of DT40 Tdp1-/-;hTDP1 cells with camptothecin (screen for TDP1 inhibitors); Potency, µM (doses to about 46.2 µM), for the others: top-dose activity change, negative = growth inhibition, most hits filed as inhibitors; chicken DT40 Tdp1-/-;hTDP1 cells + 20 nM CPT, ATP luminescence, 48 h; actives 12% (n = 420,000); further: nearly all actives have a fitted effect of over 55% in size
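Cell growth measured by CellTiter-Glo luminescence after a minimum 48 h, 37 C compound exposure with 20 nM CPT in Tdp1-knockout DT40 cells stably expressing hTDP1, seeded 400/well; qHTS titration format.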
DT40 TDP1 no CPT – qHTS for Inhibitors of human tyrosyl-DNA phosphodiesterase 1 (TDP1): qHTS in cells in absence of CPT | DT40 Tdp1-/- hTDP1 cells, no CPT, ATP luminescence, 48 h | Potency, µM (titrated, usually from 46.2 µM), without a hit: at the highest dose activity change, negative = growth inhibition, most hits filed as inhibitors | actives 15% (n = 420,000); further: nearly all actives have a fitted effect of over 55% in size
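Growth of hTDP1-complemented DT40 Tdp1-knockout cells is measured by ATP luminescence after at least 48 hr compound exposure at 37 °C, with DMSO substituting for the 20 nM CPT used in the parallel screen.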
KB-3-1 cytotox – kills parental KB-3-1 adenocarcinoma cells; AID 1347075; actives 1.4% (n = 400,000); Potency, µM (highest dose often 46.1 µM), hits mostly cytotoxic; KB-3-1 viability, CellTiter-Glo ATP luminescence, 72 h; further: nearly all actives have a fitted effect of over 60% in size
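Using CellTiter-Glo luminescence, growth of non-resistant KB-3-1 adenocarcinoma cells is assessed 72 h after pin-tool compound addition at 37 °C. Normalized responses across the concentration series yield fitted curves.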
KB-V1 MDR tox – kills drug-selected multidrug resistant KB-V1 cells. KB-V1 MDR cells viability, CellTiter-Glo, 72 h. Potency, µM (titrated, usually from 46.1 µM), actives largely listed as cytotoxic. actives 3.4% (n = 400,000). AID 1347076; further: nearly all actives have a fitted effect of over 60% in size
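KB-V1, DMEM (no phenol red) + 10% FBS; cpd pin-transferred, titration series; 72 h, 37 degrees C; CellTiter-Glo, luminescence. Data normalized, curve-fit.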
HT1080NT lethal – kills 2HG-producing HT-1080-NT fibrosarcoma cells | AID 686970 | actives 1.6% (n = 360,000) | HT-1080-NT fibrosarcoma viability, CellTiter-Glo ATP luminescence, 48 h | Potency, µM (titrated, usually from 46.1 µM), for the others: at the highest dose activity, negative = less viability, most hits filed as cytotoxic;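 further: NT is the 2HG producing partner of a matched IDH1 knockdown line; 0% = DMSO-treated cells and -100% = media-only wells without cells; nearly all actives have a fitted effect of over 55% in size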
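Toxicity toward the 2HG-producing NT line was scored as %Activity, normalised to DMSO and no-cell wells, from CellTiter-Glo luminescence after 48 hours' treatment.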
The depositor's hits bear a star; i = inactive; ? = inconclusive; . = no result given. The call rests on the fitted dose curve; in most records, active means well fitted curve in the direction sought with a large enough effect; inconclusive means small, poorly fitted or top-dose-only effect, or another doubt; inactive means no such curve, though single readings can be large; an effect the other way counts as inactive or inconclusive. Unless noted, on the % scale 0 is the no-effect control and ±100 the full control effect; potency means the concentration at half of the fitted maximal effect.

SMILES	HT1080 IDH1KD tx	TDP1 cell CPT	DT40 TDP1 no CPT	KB-3-1 cytotox	KB-V1 MDR tox	HT1080NT lethal
CCOc1ccc(NC(=O)CN2CCN(c3ccc(Cl)cc3)CC2)cc1	.	?	?	i	i	.
Cc1c(/C=N\NC(=O)c2c[nH]c3ccccc23)cnn1C	-5%	-2%	-12%	i	i	8%
OC(COC1CCCCC1)CN1CCCCC1 (configuration not stated)	23%	-4%	0%	i	i	6%
CCOc1ccc(C(c2c(O)cc(C)n(Cc3ccco3)c2=O)N2CCCCC2)cc1 (configuration not stated)	.	6%	1%	i	i	.
C#CCNC(=O)C1=C[C@@H](c2csc3ccccc23)C[C@@H](OCc2ccc(CO)cc2)O1	-5%	16µM*	?	i	i	-1%
COc1cc(=O)n2c(c1C(=O)N(C)Cc1nccs1)CCN(Cc1c(F)ccc(F)c1F)CC2	.	6%	-2%	.	.	.
C=CC[n+]1c(-c2ccc(OC)c(OC)c2)csc1NNC(=O)Nc1ccccc1	16µM*	7.3µM*	6.5µM*	?	18µM*	?
CC(=O)N1CCCC1c1nc2ccccc2n1Cc1cccc(C)c1 (configuration not stated)	.	-7%	?	i	i	.
CC(C)(C)[C@@H]1COC(=O)[C@H](Cc2ccc(F)cc2)CC/C=C\C[C@@H](CC(=O)N(CCO)Cc2ccccc2)C(=O)N1	-1%	5.8µM*	23µM*	?	?	-8%
COc1ccccc1S(=O)(=O)Cc1ccc(C(=O)N2CCOCC2)o1	0%	-2%	-14%	i	i	0%
CCc1ccccc1NC(=O)CCNS(=O)(=O)c1ccc2c(c1)CCN2C(=O)C1CC1	.	?	18µM*	i	i	.
CCCCn1c(=NC(=O)c2ccco2)c(C(=O)OCC)cc2c(=O)n3cccc(C)c3nc21	0%	?	13µM*	i	i	-2%
Cc1c(Cl)cccc1-n1nc(C)c2c(C)cc(=O)n(CC(=O)N3CCCc4ccccc43)c21	.	15µM*	4.6µM*	i	i	.
CN(C)CC1CCC/C(=C/c2ccc(Cl)cc2)C1=O (configuration not stated)	?	0.52µM*	0.58µM*	?	?	-16%
Clc1ccc(-c2c[n+](Cc3ccc(Cl)cc3Cl)c3n2CCCCC3)cc1	16µM*	1.2µM*	1.2µM*	?	i	8.2µM*
COc1ccccc1NS(=O)(=O)c1ccc(C(=O)NCC(c2ccccc2OC)N(C)C)cc1 (configuration not stated)	5%	-11%	-13%	i	i	-2%
O=C(Cn1c(=O)c2sccc2n(Cc2cccc([N+](=O)[O-])c2)c1=O)NCCc1ccccc1	?	?	?	i	8.2µM*	-12%
COC(=O)c1ccc2nc(-c3ccc(OC)c(OC)c3)c(Cc3cccc(F)c3)n2c1	?	12µM*	13µM*	i	i	-25%
CC(OC(=O)c1cc(O)c2ccccc2c1O)C(=O)Nc1ccc(C(N)=O)cc1 (configuration not stated)	?	?	?	i	i	16µM*
Cc1cc(C(F)F)n2nc(C(=O)Nc3cc(Cl)ccc3C)nc2n1	.	-9%	-24%	i	i	.
CN(Cc1ccccc1)c1nc(CN2CCOCC2)nc2scc(-c3ccccc3)c12	-6%	?	16µM*	?	?	-6%
Cc1cccn2c(=O)c3cc(C(=O)NCc4ccccc4)c(=N)n(CCOCCO)c3nc12	.	12µM*	26µM*	i	i	.
Cc1ccsc1-c1cc2nc(NCCOc3ccccc3Cl)n(C)c(=O)c2s1	12%	?	?	i	?	4%
COc1ccc(OC)c(NC(=O)C2CCCN(S(=O)(=O)c3cccc4cccnc34)C2)c1 (configuration not stated)	-2%	?	13µM*	i	?	1%
Cc1cccc(Cn2c(SCc3ccc(C(=O)NCc4ccccc4F)cc3)nc3cccnc32)c1	.	?	21µM*	?	15µM*	.
SMILES	HT1080 IDH1KD tx	TDP1 cell CPT	DT40 TDP1 no CPT	KB-3-1 cytotox	KB-V1 MDR tox	HT1080NT lethal
COc1cccc(CNC(=O)Cn2c(SCC(=O)Nc3ccc(F)cc3)nc3ccccc32)c1	.	?	?	i	i	.
CCN(CC)CCOCCn1c(C)ccc1C	1%	?	?	i	i	0%
CCN(CC)C(=O)C1=C(C)N(Cc2ccc(OC)cc2)C(=O)C(CC(=O)NCCN2CCOCC2)C1 (configuration not stated)	-2%	-4%	-8%	i	i	4%
CCCC(=O)N(c1ccc2oc3c(c2c1)CCCC3)S(=O)(=O)c1ccc(CC)cc1	.	.	.	i	?	.
CN1C(C(=O)Nc2ccc(OC(F)(F)F)cc2)=CC(c2cccs2)=NS1(=O)=O	2%	?	3.7µM*	i	i	6%
COc1ccc(C(=O)c2cn(Cc3ccccc3)c3ccccc3c2=O)cc1OC	.	21µM*	?	i	i	.
CCOC(=O)c1c(N)c(C#N)cn1-c1ccccc1	-22%	-30%	1%	i	i	1%
O=C(CC(=O)c1ccccn1)c1ccccc1	?	21µM*	16µM*	?	13µM*	-10%
COc1ccc(N=Nc2c(C)[nH]c3ccccc23)cc1	18µM*	?	?	i	i	?
O=C1c2ccccc2C(=O)c2c([N+](=O)[O-])ccc(O)c21	18%	-16%	21µM*	i	?	-2%
O=[N+]([O-])c1ccc(NN=Cc2cccc(O)c2)nc1	-28%	23µM*	?	i	i	-15%
CC(C)=CCN1CCN(Cc2cn(C(C)C)c3ccccc23)CC1CCO (configuration not stated)	-3%	18µM*	23µM*	i	i	-3%
O=C(NCc1ccccc1CN1CCOCC1)c1ccc(-n2cccn2)cc1	-1%	?	?	i	i	-2%
COc1ccc(-n2nnnc2SCC(=O)NC2CC2)cc1	-3%	-17%	21%	i	i	2%
Cc1cc(C)c(S(=O)(=O)NCCc2sc(-c3cccnc3)nc2C)c(C)c1	.	.	.	i	?	.

Compound activity (PubChem)
